PTAP TSG101 blk = qHTS Assay for Iinhibitors of HIV-1 Budding by Blocking the Interaction of PTAP/TSG101. Tumor susceptibility gene 101 protein (Homo sapiens), Q99816. Fluorescence polarization, FITC-PTAP peptide / Tsg101 binding. Potency, µM (doses to about 115 µM), without a hit: top-dose activity change, negative = inhibition, actives largely listed as inhibitors. 340,000 tested, under 10 active; active = well fitted inhibition curve with a large enough effect in the main read-out, with a control signal flat, not every such curve was filed as active; inconclusive = small, poorly fitted or top-dose-only effect, or effect the other way, or a change in a side signal; inactive = no such curve, though single readings can be large or run the other way; note: potency is the fitted concentration of half-maximal effect; % of control where 0% means no effect
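Compounds were pin-transferred onto Tsg101 binding domain (10 uM final) in HEPES pH 7.5 buffer, then FITC-PTAP peptide was added at 50 nM final. After 20 min at RT, polarization reported peptide displacement across a qHTS concentration series.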
TSHR antagonist = Antagonists of the Thyroid Stimulating Hormone Receptor: HTS campaign | AID 504810, 2011 | activity change, negative = inhibition, % at 11.5 µM | hit rate 0.2% among 330,000 | TSHR-expressing cells, TSH-stimulated cAMP HTRF, 2 h; active compounds read low;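 active = activity change below a set negative limit, meaning inhibition stronger than a set level, cut at about -70% in these data; inconclusive = activity change between two set negative limits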; note: % is set by controls: 0 for no effect and ±100 for the full control effect
Target sequence (P16473 whole entry, looked up): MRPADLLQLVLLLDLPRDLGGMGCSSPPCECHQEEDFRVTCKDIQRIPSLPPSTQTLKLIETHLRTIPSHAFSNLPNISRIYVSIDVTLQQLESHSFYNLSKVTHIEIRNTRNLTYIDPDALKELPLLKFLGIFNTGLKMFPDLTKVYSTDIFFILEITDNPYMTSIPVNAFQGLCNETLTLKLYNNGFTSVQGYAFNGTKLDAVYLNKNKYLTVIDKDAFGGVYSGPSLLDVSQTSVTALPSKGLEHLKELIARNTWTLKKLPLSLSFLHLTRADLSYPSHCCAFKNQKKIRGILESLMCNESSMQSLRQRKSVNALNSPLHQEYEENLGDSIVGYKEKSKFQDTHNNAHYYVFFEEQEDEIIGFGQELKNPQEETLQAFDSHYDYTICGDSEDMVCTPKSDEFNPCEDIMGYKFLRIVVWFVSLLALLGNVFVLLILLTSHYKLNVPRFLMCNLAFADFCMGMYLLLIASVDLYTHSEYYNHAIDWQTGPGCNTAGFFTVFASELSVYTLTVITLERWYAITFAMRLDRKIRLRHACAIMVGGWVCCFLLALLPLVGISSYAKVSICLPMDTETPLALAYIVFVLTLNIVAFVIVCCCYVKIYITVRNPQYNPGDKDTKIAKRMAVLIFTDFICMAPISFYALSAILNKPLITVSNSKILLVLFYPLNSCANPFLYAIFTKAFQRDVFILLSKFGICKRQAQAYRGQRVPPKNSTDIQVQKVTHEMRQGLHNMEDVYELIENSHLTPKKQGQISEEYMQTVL
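Inhibition of cAMP made by TSHR-expressing cells under TSH stimulation (4nM final, EC80; 2 h, 37 deg C) is quantified with a one-step lysis HTRF kit, anti-cAMP cryptate versus cAMP-d2.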
VDR inh = Inhibitors of the vitamin D receptor (VDR): qHTS | VDR-SRC2-3 peptide fluorescence polarization, 2 h | Potency, µM, for inactives: max response, negative = inhibition, actives largely listed as inhibitors | hit rate 0.93% among 400,000 | AID 504847, 2011; note: potency is the fitted concentration of half-maximal effect; % is set by controls: 0 for no effect and ±100 for the full control effect
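Two reagent solutions held at 4 deg C in the dark were dispensed, compounds pinned at 23 nl, and the mixture incubated 2 h at room temperature. Read-out: fluorescence polarization of VDR–SRC2-3 peptide binding.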
uPA surface inh = qHTS for Inhibitors of Cell Surface uPA Generation. hit rate 0.31% among 330,000. cell surface uPA generation assay, qHTS. Potency, µM (titrated, usually from 38.3 µM), inactives show top-dose activity change, negative = inhibition, hits mostly inhibitors; active = well fitted inhibition curve with a large enough effect; inconclusive = small, poorly fitted or top-dose-only effect; inactive = no such curve, though single readings can be large or run the other way; tested in mouse RAW 264.7 cells; note: potency is the fitted concentration of half-maximal effect; % is set by controls: 0 for no effect and ±100 for the full control effect; nearly all actives have a fitted effect of over 55% in size
PLK1 PBD inh = qHTS for Inhibitors of PLK1-PDB (polo-like kinase 1 - polo-box domain): Primary Screen; Plk1 PBD binding of FITC phosphopeptide, fluorescence polarization; hit rate 2.8% among 360,000; Serine/threonine-protein kinase PLK1 (Homo sapiens), P53350; Potency, µM, for the others: max response, negative = inhibition, usual class: inhibitors; note: potency is the fitted concentration of half-maximal effect; series mostly up to about 57 µM; % is set by controls: 0 for no effect and ±100 for the full control effect; nearly all actives have a fitted effect of over 65% in size
Starred values were filed as active, the others as inactive; ? = inconclusive; . = no result given; ! = not confirmed by another sample. Compounds with a hit are over-represented: about 3.1% of the library has one in this group of screens. Unless noted, calls come from the whole dose curve; as a rule, active = well fitted curve in the direction sought with a large enough effect; inconclusive = small, poorly fitted or top-dose-only effect, or another doubt; inactive = no such curve, though single readings can be large; an effect the other way counts as inactive or inconclusive.

SMILES | PTAP TSG101 blk | TSHR antagonist | VDR inh | uPA surface inh | PLK1 PBD inh
O=C(Nc1sc2c(c1C(=O)N1CCCCC1)CCCC2)c1ccccc1Cl | . | . | -15% | . | .
CN(C)c1ccc(C=c2c3ccccc3n3c2cc(-c2ccccc2)[n+]3C)cc1 | 0% | . | -15% | -5% | -1%
Cc1ccc(CNC(=O)CN2C(=O)CSc3c2c(C)nn3-c2ccccc2)cc1 | . | . | 0% | . | .
COc1ccc2cc(S(=O)(=O)c3ccccc3F)c(=O)oc2c1 | . | . | -8% | . | .
COCCNC(=O)CSc1nnc(NC(=O)Nc2ccc(C)cc2)s1 | . | . | 7% | . | .
COc1ccc(C(=O)NCC(=O)OCc2c(Cl)cccc2Cl)cc1OC | -2% | -12 | -8% | 7% | 1%
O=C1c2cccnc2-c2ncccc21 | -2% | 16 | 5% | -1% | -2%
Cc1ccnc(NC(=O)CCC(=O)N(CC(=O)NCc2ccccc2)c2ccc3c(c2)OCO3)c1 | -1% | 20 | -4% | -7% | 3µM*
CC(NS(=O)(=O)c1ccc2c(c1)c(=O)n(C)c(=O)n2C)C(=O)NC1CCCCC1 (centres undefined) | -3% | 2 | -29% | -4% | 27µM*
N#Cc1c(/N=C/N2CCOCC2)sc2c1CCCCC2 | -9% | 0 | -8% | -4% | 21µM*
CCOC(=O)/C(=N\Nc1ccc(Cl)cc1)Sc1nnc(-c2ccc(OC)cc2)n1C | -4% | 8 | -10% | 0% | -6%
Cc1c(NC(=O)COC(=O)CCC(=O)c2ccc(Cl)cc2)c(=O)n(-c2ccccc2)n1C | -6% | 4 | ? | 1% | 17µM*
CSc1ccc(C(O)c2ncc(-c3cccc(OCc4ccccc4)c3)[nH]2)cc1 (centres undefined) | . | . | . | . | -2%
C=CCOc1ccc(C2C(C(=O)c3ccco3)=C(O)C(=O)N2c2nnc(C)s2)cc1 (centres undefined) | -7% | 25 | ? | -4% | 21µM*
COc1ccc(Cc2nc3ccc(C(=O)N(C)Cc4nccs4)cc3o2)cc1OC | 1% | -6 | -16% | 6% | 30µM*
O=C(O)CCC(=O)CCC(=O)c1ccc(Cl)cc1 | -1% | -11 | ? | 10% | -7%
CCOc1ccccc1CNC(=O)CN1C(=O)C2CCCCN2c2ccc(C(=O)N(C)C)cc21 (centres undefined) | . | . | 4% | . | .
Brc1ccc(-c2nc3ccccc3s2)s1 | 0% | 1 | 4% | -5% | -11%
O=C(O)c1ccc(CSc2nnc(-c3ccncc3)n2-c2ccc(Br)cc2)cc1 | -6% | -18 | 3% | -2% | -10%
COc1cc(NS(=O)(=O)c2ccc(NC(=S)NC(=O)/C=C/c3ccco3)cc2)ncn1 | -7% | -3 | 11% | -3% | 13µM*
O=C(CCS(=O)(=O)c1ccccc1)Nc1nc(-c2ccccn2)cs1 | -10% | . | -10% | ? | -17%
CN(CCC(=O)c1ccccc1)CCC(=O)c1ccccc1 | -1% | 18 | -12% | -2% | 27µM*
CCN(CC)c1ccc(/C=N/Nc2ccccc2)c(O)c1 | -5% | 3 | 79µM* | . | ?
COc1cc(NC(=O)CSc2ncnc3sc4c(c23)CCC(C)C4)c(C(=O)O)cc1OC (centres undefined) | -5% | -8 | -10% | 1% | 17µM*
CN[C@@H]1[C@H](O[C@@H]2O[C@H](C)[C@@](O)(CO)[C@H]2O[C@H]2[C@H](O)[C@H](O)[C@H](N=C(N)N)[C@@H](O)[C@@H]2N=C(N)N)O[C@@H](CO)[C@H](O)[C@H]1O | . | . | 50µM* | . | .
SMILES | PTAP TSG101 blk | TSHR antagonist | VDR inh | uPA surface inh | PLK1 PBD inh
COC1=CC(=O)C(O)=C/C1=C\C=C\c1ccccc1 | . | . | 2.8µM* | . | .
Cc1nn(-c2ccc(N3CCOCC3)nn2)c(C)c1CCC(=O)NCc1ccc(Cl)cc1 | . | . | 3% | . | .
CCOC(=O)C1=C(C)N=c2sc(=Cc3cc(Cl)c(OCC(=O)O)c(OC)c3)c(=O)n2C1c1ccccc1Cl (centres undefined) | . | . | . | . | 27µM*
CCCCCCCc1nc2nc(C)c(Br)c(=O)n2[nH]1 | -10% | -4 | -7% | 3% | 27µM*
COc1ccc(S(=O)(=O)NCCc2sc(-c3cccnc3)nc2C)cc1OC | . | . | 6% | . | .
Cc1ccc2[nH]c(=O)c3cc(C(=O)N4CCN(c5ccccc5F)CC4)sc3c2c1 | . | . | -13% | . | .
Cc1nc(N2CCCC2)c2c(C(=O)Nc3cccc(Cl)c3C)c(C)oc2n1 | . | . | -11% | . | .

Screening results: PubChem BioAssay, National Center for Advancing Translational Sciences (NCATS)
